# Results reported in publication PMC8384837, “Expanding the binding specificity for RNA recognition by a PUF domain”.
# Changes are numbered by the printed parent chain.
# What was measured:
# Experiment in all cases: yeast three-hybrid, YBZ-1, SC-Leu-His + 0.5 mM 3-AT, 4 days
# Conditions in all cases: tags: N-Gal4 AD-HA kept; label: inside an RPR1-promoter hybrid RNA with tandem MS2 sites; ssRNA
# PUM1 PUF domain R1-QWR = PUM1 PUF domain R1-QWR (Homo sapiens, UniProt Q14671 828-1176, S863Q;R864W;Q867R)
# Summary of the method: (§1)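 Sequencing with Illumina followed PCR amplification of the repeat regions from transformants grown four days on SC-Leu (input) or SC-Leu-His + 0.5 mM 3-AT (selection). The transformants were strain YBZ-1 with a LexA–MS2 coat fusion and a HIS3 reporter, carrying Pumilio-1 PUF domain libraries and matching RNA elements. The interaction score is the log change in variant frequency from input to selection, computed in log2 with a pseudocount of 1 for absent variants.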
# PUM1 PUF domain R4-MPH = PUM1 PUF domain R4-MPH (Homo sapiens, UniProt Q14671 828-1176, N971M;H972P;Q975H)
# Summary of the method: as §1
# PUM1 PUF domain R6-GFQ = target: T1, PUM1 PUF domain R6-GFQ (Homo sapiens, UniProt Q14671 828-1176, N1043G;Y1044F)
# T1 sequence: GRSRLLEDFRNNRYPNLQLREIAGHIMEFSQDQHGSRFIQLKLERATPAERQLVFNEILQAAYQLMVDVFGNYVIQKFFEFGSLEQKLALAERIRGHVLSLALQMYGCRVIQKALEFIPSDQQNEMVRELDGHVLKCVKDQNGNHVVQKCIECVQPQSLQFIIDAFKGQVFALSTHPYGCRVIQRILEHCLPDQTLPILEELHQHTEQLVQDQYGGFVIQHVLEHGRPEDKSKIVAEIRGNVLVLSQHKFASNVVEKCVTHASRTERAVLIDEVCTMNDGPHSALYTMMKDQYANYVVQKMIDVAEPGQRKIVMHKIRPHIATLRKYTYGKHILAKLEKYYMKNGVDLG
# Summary of the method: as §1
# PUM1 PUF domain R8-RWE = PUM1 PUF domain R8-RWE (Homo sapiens, UniProt Q14671 828-1176, N1122R;Y1123W;Q1126E)
# Summary of the method: as §1
# PUM1 PUF domain R6-TWK = target: T2, PUM1 PUF domain R6-TWK (Homo sapiens, UniProt Q14671 828-1176, N1043T;Y1044W;Q1047K)
# T2 sequence: T1 sequence with G216T, F217W, Q220K
# Summary of the method: as §1
# PUM1 PUF domain R5-NRV = PUM1 PUF domain R5-NRV (Homo sapiens, UniProt Q14671 828-1176, C1007N;Q1011V)
# Summary of the method: as §1
# PUM1 PUF domain R8-KKV = PUM1 PUF domain R8-KKV (Homo sapiens, UniProt Q14671 828-1176, N1122K;Y1123K;Q1126V)
# Summary of the method: as §1
# PUM1 PUF domain R3-RAP = PUM1 PUF domain R3-RAP (Homo sapiens, UniProt Q14671 828-1176, C935R;R936A;Q939P)
# Summary of the method: as §1
# PUM1 PUF domain R7-KRV = PUM1 PUF domain R7-KRV (Homo sapiens, UniProt Q14671 828-1176, S1079K;N1080R;E1083V)
# Summary of the method: as §1
# PUM1 PUF domain R5-RMR = PUM1 PUF domain R5-RMR (Homo sapiens, UniProt Q14671 828-1176, C1007R;R1008M;Q1011R)
# Summary of the method: as §1
sequence,measurement,setting,value
GGCUAGAACUAGUGGAUCCCCCGGCGCCCGGCGGCUCGAGCCCGGGUAAGUGUAAAUUGUCUGCAUGCCGCCGGGCGCCAUGCCUGCAGGUCGACUCUAGAAAACAUG,binding signal,PUM1 PUF domain R1-QWR,3.12 log2 enrichment (interaction score)
GGCUAGAACUAGUGGAUCCCCCGGCGCCCGGCGGCUCGAGCCCGGGUAAGUGUAAAUCGUCUGCAUGCCGCCGGGCGCCAUGCCUGCAGGUCGACUCUAGAAAACAUG,binding signal,PUM1 PUF domain R1-QWR,8.29 log2 enrichment (interaction score)
GGCUAGAACUAGUGGAUCCCCCGGCGCCCGGCGGCUCGAGCCCGGGUAAGUGUAAAUAGUCUGCAUGCCGCCGGGCGCCAUGCCUGCAGGUCGACUCUAGAAAACAUG,binding signal,PUM1 PUF domain R4-MPH,3.32 log2 enrichment (interaction score)
same,binding signal,PUM1 PUF domain R6-GFQ,6.29 log2 enrichment (interaction score)
same,binding signal,PUM1 PUF domain R8-RWE,3.03 log2 enrichment (interaction score)
same,binding signal,PUM1 PUF domain R6-TWK,2.26 log2 enrichment (interaction score)
same,binding signal,PUM1 PUF domain R5-NRV,2.44 log2 enrichment (interaction score)
GGCUAGAACUAGUGGAUCCCCCGGCGCCCGGCGGCUCGAGCCCGGGUAAGUGAAAAUAGUCUGCAUGCCGCCGGGCGCCAUGCCUGCAGGUCGACUCUAGAAAACAUG,binding signal,PUM1 PUF domain R6-GFQ,0.48 log2 enrichment (interaction score)
GGCUAGAACUAGUGGAUCCCCCGGCGCCCGGCGGCUCGAGCCCGGGUAAGCGUAAAUAGUCUGCAUGCCGCCGGGCGCCAUGCCUGCAGGUCGACUCUAGAAAACAUG,binding signal,PUM1 PUF domain R8-RWE,4.69 log2 enrichment (interaction score)
same,binding signal,PUM1 PUF domain R8-KKV,2.53 log2 enrichment (interaction score)
GGCUAGAACUAGUGGAUCCCCCGGCGCCCGGCGGCUCGAGCCCGGGUAAGUGUAAUUAGUCUGCAUGCCGCCGGGCGCCAUGCCUGCAGGUCGACUCUAGAAAACAUG,binding signal,PUM1 PUF domain R3-RAP,3.87 log2 enrichment (interaction score)
GGCUAGAACUAGUGGAUCCCCCGGCGCCCGGCGGCUCGAGCCCGGGUAAGUCUAAAUAGUCUGCAUGCCGCCGGGCGCCAUGCCUGCAGGUCGACUCUAGAAAACAUG,binding signal,PUM1 PUF domain R7-KRV,5.35 log2 enrichment (interaction score)
GGCUAGAACUAGUGGAUCCCCCGGCGCCCGGCGGCUCGAGCCCGGGUAAGUGUCAAUAGUCUGCAUGCCGCCGGGCGCCAUGCCUGCAGGUCGACUCUAGAAAACAUG,binding signal,PUM1 PUF domain R5-RMR,3.2 log2 enrichment (interaction score)
GGCUAGAACUAGUGGAUCCCCCGGCGCCCGGCGGCUCGAGCCCGGGUAAGUGUUAAUAGUCUGCAUGCCGCCGGGCGCCAUGCCUGCAGGUCGACUCUAGAAAACAUG,binding signal,PUM1 PUF domain R5-RMR,2.49 log2 enrichment (interaction score)
GGCUAGAACUAGUGGAUCCCCCGGCGCCCGGCGGCUCGAGCCCGGGUAAGUGUGAAUAGUCUGCAUGCCGCCGGGCGCCAUGCCUGCAGGUCGACUCUAGAAAACAUG,binding signal,PUM1 PUF domain R5-NRV,2.59 log2 enrichment (interaction score)
